Data reported in PubChem BioAssay AID1159580 (chemical genetic matrix, 2015).
About 2,000 (36%) of roughly 5,500 compounds were called active. About 18% were inconclusive and are not listed. Cut-off read from the data, not from the text of the source: active = normalized growth mostly below about 0.91 (no sharp cut-off); inconclusive = no clear call, values can overlap the other calls; inactive = mostly above about 0.92. This is one part of the list.

Assay: chemical genetic growth profiling, strain panel (AID 1159580);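 note: tested at 20 µM; growth read once vehicle control cultures reached saturation at 30 °C; 1 = growth at the plate median or of vehicle wells; lower values mean less growth of the strain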
Conditions: S. cerevisiae deletion strains, growth OD

Measured: normalized growth

CC(CCC(=O)O)[C@H]1CCC2C3C(=O)C[C@@H]4CC(=O)CC[C@]4(C)C3CC(=O)[C@@]21C (stereo not given in full)
inactive: locus YAL021C, strain ccr4, stronger effect = lower value 0.995 | locus YAL026C, strain drs2, stronger effect = lower value 1 | locus YAL030W, strain snc1, stronger effect = lower value 0.994 | locus YBL061C, strain skt5, stronger effect = lower value 0.994 | locus YBR009C, strain hhf1, stronger effect = lower value 0.995 | locus YBR023C, strain chs3, stronger effect = lower value 0.993 | locus YBR171W, strain sec66, stronger effect = lower value 0.982 | locus YBR231C, strain swc5, stronger effect = lower value 0.994 | locus YBR279W, strain paf1, stronger effect = lower value 0.982 | locus YCL011C, strain gbp2, stronger effect = lower value 0.987 | locus YCL016C, strain dcc1, stronger effect = lower value 0.984 | locus YCL061C, strain MRC1, stronger effect = lower value 0.987 | locus YCL069W, strain vba3, stronger effect = lower value 0.995 | locus YCR088W, strain abp1, stronger effect = lower value 0.994 | locus YDL005C, strain med2, stronger effect = lower value 0.986 | locus YDL040C, strain nat1, stronger effect = lower value 0.991 | locus YDR001C, strain nth1, stronger effect = lower value 0.993 | locus YDR069C, strain doa4, stronger effect = lower value 1 | locus YDR137W, strain rgp1, stronger effect = lower value 1.01 | locus YDR159W, strain sac3, stronger effect = lower value 1.01 | locus YDR195W, strain ref2 0.999 | locus YDR297W, strain sur2, stronger effect = lower value 0.996 | locus YDR334W, strain swr1, stronger effect = lower value 0.993 | locus YDR335W, strain msn5, stronger effect = lower value 0.997 | locus YDR392W, strain spt3, stronger effect = lower value 0.932 | locus YEL003W, strain gim4, stronger effect = lower value 1.01 | locus YEL037C, strain rad23, stronger effect = lower value 0.99 | locus YEL061C, strain CIN8 (second series), stronger effect = lower value 0.99 | locus YER015W, strain faa2, stronger effect = lower value 1.01 | locus YER016W, strain bim1, stronger effect = lower value 0.999 | locus YER111C, strain swi4, stronger effect = lower value 0.998 | locus YER155C, strain BEM2 (second series), stronger effect = lower value 0.999 | locus YFR010W, strain ubp6, stronger effect = lower value 0.992 | locus YGL167C, strain pmr1, stronger effect = lower value 0.992 | locus YGL173C, strain kem1, stronger effect = lower value 0.989 | locus YGL227W, strain vid30, stronger effect = lower value 0.985 | locus YGL240W, strain doc1, stronger effect = lower value 1.01 | locus YGL253W, strain hxk2, stronger effect = lower value 0.991 | locus YHR013C, strain ard1, stronger effect = lower value 0.99 | locus YHR027C, strain rpn1, stronger effect = lower value 0.995 | locus YHR030C, strain SLT2, stronger effect = lower value 1.02 | locus YHR079C, strain IRE1, stronger effect = lower value 1.02 | locus YHR142W, strain chs7, stronger effect = lower value 0.952 | locus YJL092W, strain hpr5, stronger effect = lower value 0.993 | locus YJL095W, strain BCK1 (second series), stronger effect = lower value 0.991 | locus YJL095W, strain BCK1, stronger effect = lower value 1.01 | locus YJL115W, strain asf1, stronger effect = lower value 0.991 | locus YJL129C, strain trk1, stronger effect = lower value 1.01 | locus YJL154C, strain vps35, stronger effect = lower value 0.993 | locus YJL164C, strain tpk1, stronger effect = lower value 0.99 | locus YJL166W, strain qcr8, stronger effect = lower value 0.989 | locus YJL187C, strain SWE1, stronger effect = lower value 0.99 | locus YJR066W, strain TOR1, stronger effect = lower value 0.975 | locus YKL160W, strain elf1, stronger effect = lower value 0.977 | locus YKR026C, strain gcn3, stronger effect = lower value 0.993 | locus YKR091W, strain srl3, stronger effect = lower value 0.99 | locus YLL001W, strain dnm1, stronger effect = lower value 0.975 | locus YLL026W, stronger effect = lower value 0.998 | locus YLL041C, strain sdh2, stronger effect = lower value 0.993 | locus YLR027C, strain aat2, stronger effect = lower value 0.991 | locus YLR113W, strain HOG1, stronger effect = lower value 1.05 | locus YLR221C, strain rsa3, stronger effect = lower value 0.964 | locus YLR258W, strain gsy2, stronger effect = lower value 0.992 | locus YLR262C, strain YPT6 (second series), stronger effect = lower value 1 | locus YLR320W, strain mms22, stronger effect = lower value 0.971 | locus YLR342W, strain FKS1, stronger effect = lower value 0.99 | locus YLR357W, strain rsc2, stronger effect = lower value 0.986 | locus YLR370C, strain arc18, stronger effect = lower value 0.993 | locus YLR384C, strain iki3, stronger effect = lower value 0.978 | locus YML120C, strain ndi1, stronger effect = lower value 0.989 | locus YMR058W, strain fet3, stronger effect = lower value 0.999 | locus YMR125W, strain sto1, stronger effect = lower value 0.982 | locus YMR129W, stronger effect = lower value 0.99 | locus YMR205C, strain PFK2, stronger effect = lower value 0.989 | locus YMR231W, strain pep5, stronger effect = lower value 0.999 | locus YNL071W, strain lat1, stronger effect = lower value 0.997 | locus YNL183C, strain NPR1, stronger effect = lower value 0.997 | locus YNL209W, strain ssb2, stronger effect = lower value 0.997 | locus YNL248C, strain rpa49, stronger effect = lower value 0.982 | locus YNL322C, strain KRE1 (second series), stronger effect = lower value 0.992 | locus YNR049C, strain mso1, stronger effect = lower value 0.992 | locus YOR001W, strain rrp6, stronger effect = lower value 1.02 | locus YOR070C, strain gyp1, stronger effect = lower value 0.996 | locus YOR080W, strain dia2, stronger effect = lower value 0.994 | locus YOR083W, strain WHI5, stronger effect = lower value 0.969 | locus YOR106W, strain vam3, stronger effect = lower value 0.974 | locus YOR231W, strain MKK1, stronger effect = lower value 1.07 | locus YOR265W, strain rbl2, stronger effect = lower value 0.998 | locus YOR270C, strain vph1, stronger effect = lower value 0.957 | locus YOR290C, strain snf2, stronger effect = lower value 0.993 | locus YPL051W, strain arl3, stronger effect = lower value 1.01 | locus YPL078C, strain atp4, stronger effect = lower value 0.98 | locus YPL106C, strain sse1, stronger effect = lower value 0.975 | locus YPL240C, strain hsp82, stronger effect = lower value 1 | locus YPL256C, strain CLN2, stronger effect = lower value 1.02
